Laboratory results: the supplement of paper PMC11732987, “Enantioselective OTUD7B fragment discovery through chemoproteomics screening and high-throughput optimisation” (Communications Chemistry, 2025)

Columns and labels:
Test in all cases: log2 ratio of Biotin-Ahx-Ub-VS probe labelling (fragment/DMSO); higher = less target engagement (more negative = stronger competition), active = hit call of the paper (q ≤ 0.05, log2 ratio ≤ -1)
Conditions in all cases: compound concentration: 200 uM; treatment time: 3 h
USP42 = target: T1, USP42 (UniProt Q9H9J4)
T1 sequence (whole entry): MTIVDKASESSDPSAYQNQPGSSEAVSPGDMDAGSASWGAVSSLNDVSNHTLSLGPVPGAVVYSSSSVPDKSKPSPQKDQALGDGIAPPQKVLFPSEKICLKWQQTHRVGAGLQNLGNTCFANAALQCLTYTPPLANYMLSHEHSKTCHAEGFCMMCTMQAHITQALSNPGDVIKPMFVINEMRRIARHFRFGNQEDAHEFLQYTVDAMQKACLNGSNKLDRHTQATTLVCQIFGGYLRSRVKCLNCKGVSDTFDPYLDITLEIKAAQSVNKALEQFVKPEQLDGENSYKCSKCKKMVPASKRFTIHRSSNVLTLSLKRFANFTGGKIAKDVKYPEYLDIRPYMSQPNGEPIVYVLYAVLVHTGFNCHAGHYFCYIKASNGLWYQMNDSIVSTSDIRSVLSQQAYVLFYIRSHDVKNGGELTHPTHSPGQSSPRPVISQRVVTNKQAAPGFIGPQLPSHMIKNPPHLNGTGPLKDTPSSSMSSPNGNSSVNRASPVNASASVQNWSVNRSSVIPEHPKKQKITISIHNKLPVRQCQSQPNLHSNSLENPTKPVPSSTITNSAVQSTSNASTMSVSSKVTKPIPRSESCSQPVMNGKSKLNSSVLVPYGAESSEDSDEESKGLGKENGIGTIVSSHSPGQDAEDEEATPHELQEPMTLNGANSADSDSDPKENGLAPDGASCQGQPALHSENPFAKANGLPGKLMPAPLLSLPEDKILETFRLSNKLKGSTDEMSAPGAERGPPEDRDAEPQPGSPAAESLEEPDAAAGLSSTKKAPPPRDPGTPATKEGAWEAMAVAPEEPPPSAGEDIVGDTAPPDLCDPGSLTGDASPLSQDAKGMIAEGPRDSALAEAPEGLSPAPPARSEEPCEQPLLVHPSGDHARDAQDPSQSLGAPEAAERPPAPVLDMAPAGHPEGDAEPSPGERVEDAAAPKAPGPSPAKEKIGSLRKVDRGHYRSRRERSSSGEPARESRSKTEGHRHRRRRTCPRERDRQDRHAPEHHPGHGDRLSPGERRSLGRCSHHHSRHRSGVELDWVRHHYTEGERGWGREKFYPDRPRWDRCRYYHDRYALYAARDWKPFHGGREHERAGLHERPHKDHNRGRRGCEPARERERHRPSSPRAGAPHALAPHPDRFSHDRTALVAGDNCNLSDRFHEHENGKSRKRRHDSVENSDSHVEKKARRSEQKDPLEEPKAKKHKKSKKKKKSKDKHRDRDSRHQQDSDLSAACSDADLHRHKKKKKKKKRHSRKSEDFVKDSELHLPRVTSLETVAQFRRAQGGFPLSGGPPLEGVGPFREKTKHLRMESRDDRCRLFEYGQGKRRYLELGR
Summary of the method: (§1)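 Labelled DUBs from HEK293T lysate were NeutrAvidin-enriched, digested with LysC and trypsin, and run by diaPASEF LC-MS/MS. Before that, each 495 µg sample in Tris/CHAPS/IGEPAL buffer with protease inhibitors was treated in triplicate with fragment at 200 µM or vehicle for 3 h, then with Biotin-Ahx-Ub-VS at 0.5 µM final for 1 h. Values are average log2 ratios of fragment over vehicle by unpaired t-test, based on global-median-normalised Spectronaut label-free quantities from proteins with ≥2 unique peptides.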

USP46 = USP46 (UniProt P62068)
Sequence of USP46 (P62068 whole entry): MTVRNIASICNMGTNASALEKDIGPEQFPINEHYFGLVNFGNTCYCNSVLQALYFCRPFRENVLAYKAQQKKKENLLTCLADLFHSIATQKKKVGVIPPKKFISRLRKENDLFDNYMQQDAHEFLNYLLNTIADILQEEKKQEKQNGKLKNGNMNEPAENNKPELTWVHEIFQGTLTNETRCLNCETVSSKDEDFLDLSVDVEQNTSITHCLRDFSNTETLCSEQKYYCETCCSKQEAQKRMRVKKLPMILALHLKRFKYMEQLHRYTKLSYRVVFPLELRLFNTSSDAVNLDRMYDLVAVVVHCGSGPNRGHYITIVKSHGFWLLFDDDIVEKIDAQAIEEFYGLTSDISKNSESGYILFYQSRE
Summary of the method: as §1

USP47 = target: T2, USP47 (UniProt Q96K76)
T2 sequence (whole entry): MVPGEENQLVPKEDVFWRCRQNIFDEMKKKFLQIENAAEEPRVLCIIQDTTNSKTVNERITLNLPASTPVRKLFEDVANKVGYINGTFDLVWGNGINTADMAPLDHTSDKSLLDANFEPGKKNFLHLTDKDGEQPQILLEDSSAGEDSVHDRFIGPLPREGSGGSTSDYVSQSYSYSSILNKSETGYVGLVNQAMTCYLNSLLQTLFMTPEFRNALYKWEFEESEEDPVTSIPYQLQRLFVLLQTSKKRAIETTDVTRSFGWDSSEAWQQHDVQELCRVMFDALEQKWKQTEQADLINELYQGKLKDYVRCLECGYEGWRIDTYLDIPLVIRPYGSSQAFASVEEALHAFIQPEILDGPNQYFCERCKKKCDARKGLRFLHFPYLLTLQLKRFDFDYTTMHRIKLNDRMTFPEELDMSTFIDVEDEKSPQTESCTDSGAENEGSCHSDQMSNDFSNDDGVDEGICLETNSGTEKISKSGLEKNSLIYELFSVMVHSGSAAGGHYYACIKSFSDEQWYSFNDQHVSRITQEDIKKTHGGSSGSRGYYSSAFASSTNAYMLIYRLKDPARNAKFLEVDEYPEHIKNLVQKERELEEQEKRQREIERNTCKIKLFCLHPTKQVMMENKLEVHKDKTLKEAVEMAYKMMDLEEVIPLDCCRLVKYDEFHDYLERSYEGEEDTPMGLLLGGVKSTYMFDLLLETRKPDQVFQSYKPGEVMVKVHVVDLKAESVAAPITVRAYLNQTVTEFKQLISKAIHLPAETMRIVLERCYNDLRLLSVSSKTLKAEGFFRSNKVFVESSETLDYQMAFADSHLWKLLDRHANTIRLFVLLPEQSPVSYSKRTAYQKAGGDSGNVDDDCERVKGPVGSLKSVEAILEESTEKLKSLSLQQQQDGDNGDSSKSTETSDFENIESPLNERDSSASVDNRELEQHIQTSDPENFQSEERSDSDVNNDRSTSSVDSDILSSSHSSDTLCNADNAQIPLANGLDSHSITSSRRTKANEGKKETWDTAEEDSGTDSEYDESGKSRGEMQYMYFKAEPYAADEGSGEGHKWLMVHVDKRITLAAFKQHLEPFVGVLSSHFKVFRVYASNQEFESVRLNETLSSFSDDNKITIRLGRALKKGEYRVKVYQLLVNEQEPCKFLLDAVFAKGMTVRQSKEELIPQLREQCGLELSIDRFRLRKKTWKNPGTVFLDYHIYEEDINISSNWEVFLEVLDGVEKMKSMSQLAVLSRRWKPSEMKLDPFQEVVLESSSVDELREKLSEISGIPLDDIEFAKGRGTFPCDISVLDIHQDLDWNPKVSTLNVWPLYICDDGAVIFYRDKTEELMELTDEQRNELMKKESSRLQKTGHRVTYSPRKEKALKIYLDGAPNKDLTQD
Summary of the method: as §1

USP48 = target: T3, USP48 (UniProt Q86UV5)
T3 sequence (whole entry): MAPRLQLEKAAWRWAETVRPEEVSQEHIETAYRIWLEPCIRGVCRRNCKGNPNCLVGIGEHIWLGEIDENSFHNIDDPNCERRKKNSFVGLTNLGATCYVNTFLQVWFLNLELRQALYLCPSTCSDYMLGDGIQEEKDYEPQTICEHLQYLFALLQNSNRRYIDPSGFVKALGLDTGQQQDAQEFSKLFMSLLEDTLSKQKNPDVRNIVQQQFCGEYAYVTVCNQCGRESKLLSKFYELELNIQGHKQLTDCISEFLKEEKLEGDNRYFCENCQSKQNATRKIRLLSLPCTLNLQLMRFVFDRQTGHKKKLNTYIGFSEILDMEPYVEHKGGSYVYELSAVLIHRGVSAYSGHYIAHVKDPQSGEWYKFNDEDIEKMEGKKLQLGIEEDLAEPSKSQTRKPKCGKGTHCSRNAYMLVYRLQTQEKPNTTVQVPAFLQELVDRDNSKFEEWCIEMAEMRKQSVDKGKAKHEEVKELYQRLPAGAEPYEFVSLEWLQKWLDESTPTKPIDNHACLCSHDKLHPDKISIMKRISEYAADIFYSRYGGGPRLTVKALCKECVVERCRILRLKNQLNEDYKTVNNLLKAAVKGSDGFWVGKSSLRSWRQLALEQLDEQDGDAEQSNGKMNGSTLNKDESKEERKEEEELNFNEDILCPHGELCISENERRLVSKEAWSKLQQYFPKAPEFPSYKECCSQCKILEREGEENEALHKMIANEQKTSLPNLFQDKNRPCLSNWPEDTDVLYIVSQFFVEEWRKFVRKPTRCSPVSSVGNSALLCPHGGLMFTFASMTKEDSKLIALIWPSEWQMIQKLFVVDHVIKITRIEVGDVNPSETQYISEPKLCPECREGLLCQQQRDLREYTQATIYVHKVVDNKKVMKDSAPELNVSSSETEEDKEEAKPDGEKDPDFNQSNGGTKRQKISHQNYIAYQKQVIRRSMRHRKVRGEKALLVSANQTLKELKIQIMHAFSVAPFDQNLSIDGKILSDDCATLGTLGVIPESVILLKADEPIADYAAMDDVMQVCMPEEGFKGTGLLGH
Summary of the method: as §1

USP5 = target: T4, USP5 (UniProt P45974)
T4 sequence (whole entry): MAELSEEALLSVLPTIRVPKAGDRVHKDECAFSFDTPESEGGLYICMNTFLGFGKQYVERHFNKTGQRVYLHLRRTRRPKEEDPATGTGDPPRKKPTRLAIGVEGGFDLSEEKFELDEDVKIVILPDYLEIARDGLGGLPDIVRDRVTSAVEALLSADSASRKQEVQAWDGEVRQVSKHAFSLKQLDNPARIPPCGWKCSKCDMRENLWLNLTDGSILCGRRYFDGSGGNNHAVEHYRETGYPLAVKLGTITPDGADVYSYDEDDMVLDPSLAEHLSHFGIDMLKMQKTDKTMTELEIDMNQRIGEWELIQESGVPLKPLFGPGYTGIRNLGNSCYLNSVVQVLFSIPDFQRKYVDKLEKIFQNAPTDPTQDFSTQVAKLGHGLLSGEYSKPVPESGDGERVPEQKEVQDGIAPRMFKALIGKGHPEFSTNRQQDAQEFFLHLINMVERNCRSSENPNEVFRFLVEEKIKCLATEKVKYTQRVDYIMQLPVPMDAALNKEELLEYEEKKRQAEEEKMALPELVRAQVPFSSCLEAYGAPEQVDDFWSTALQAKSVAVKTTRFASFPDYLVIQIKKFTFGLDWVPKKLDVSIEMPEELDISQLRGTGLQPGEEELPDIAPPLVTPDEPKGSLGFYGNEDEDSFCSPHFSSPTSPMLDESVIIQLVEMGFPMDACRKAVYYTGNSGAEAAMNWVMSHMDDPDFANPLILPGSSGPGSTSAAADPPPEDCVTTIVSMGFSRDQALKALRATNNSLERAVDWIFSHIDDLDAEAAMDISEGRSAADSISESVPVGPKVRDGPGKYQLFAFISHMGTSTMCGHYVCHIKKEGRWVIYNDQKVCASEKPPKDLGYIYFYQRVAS
Summary of the method: as §1

USP54 = USP54 (UniProt Q70EL1)
Sequence of USP54 (Q70EL1 whole entry): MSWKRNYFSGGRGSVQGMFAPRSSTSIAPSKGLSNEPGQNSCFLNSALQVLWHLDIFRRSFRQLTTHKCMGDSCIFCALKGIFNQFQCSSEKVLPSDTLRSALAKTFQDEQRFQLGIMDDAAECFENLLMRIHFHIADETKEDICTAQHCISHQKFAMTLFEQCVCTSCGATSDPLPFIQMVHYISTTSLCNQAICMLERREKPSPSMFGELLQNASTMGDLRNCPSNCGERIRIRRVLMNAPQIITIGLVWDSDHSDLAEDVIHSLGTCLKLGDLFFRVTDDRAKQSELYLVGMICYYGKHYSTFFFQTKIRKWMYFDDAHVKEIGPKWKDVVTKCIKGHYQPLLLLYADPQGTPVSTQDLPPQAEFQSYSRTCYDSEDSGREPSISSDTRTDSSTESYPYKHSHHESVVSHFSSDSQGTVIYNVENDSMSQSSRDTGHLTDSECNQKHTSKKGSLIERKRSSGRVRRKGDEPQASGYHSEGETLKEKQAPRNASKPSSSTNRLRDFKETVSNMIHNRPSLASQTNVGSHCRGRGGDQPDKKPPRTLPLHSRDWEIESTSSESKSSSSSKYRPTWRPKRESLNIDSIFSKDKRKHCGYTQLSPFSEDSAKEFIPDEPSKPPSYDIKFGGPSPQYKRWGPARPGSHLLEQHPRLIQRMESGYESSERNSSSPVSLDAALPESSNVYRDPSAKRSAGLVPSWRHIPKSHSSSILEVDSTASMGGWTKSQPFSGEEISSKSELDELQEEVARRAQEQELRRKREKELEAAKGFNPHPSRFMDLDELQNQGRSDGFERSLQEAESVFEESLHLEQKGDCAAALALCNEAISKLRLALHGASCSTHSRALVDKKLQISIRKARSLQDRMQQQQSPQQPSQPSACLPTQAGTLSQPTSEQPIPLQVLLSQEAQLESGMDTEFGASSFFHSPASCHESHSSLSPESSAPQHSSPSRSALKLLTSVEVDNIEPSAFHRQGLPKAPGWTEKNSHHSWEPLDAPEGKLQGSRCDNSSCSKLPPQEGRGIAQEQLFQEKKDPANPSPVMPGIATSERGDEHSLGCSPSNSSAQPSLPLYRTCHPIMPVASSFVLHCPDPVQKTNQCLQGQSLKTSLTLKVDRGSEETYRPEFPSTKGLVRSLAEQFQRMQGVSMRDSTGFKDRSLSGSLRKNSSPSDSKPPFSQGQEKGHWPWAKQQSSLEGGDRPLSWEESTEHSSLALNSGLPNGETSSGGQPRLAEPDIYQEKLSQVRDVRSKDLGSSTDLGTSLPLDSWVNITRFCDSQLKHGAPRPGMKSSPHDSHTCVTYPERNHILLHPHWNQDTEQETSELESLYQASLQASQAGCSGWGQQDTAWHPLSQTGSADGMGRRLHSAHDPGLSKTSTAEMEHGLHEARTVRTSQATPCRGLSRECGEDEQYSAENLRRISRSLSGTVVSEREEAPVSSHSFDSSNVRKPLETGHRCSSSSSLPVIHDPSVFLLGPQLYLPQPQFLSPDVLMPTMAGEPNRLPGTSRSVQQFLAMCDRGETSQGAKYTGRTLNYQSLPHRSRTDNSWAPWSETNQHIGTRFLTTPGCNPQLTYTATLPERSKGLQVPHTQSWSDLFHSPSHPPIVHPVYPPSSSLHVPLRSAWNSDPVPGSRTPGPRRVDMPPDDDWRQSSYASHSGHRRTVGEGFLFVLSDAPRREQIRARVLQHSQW
Summary of the method: as §1

USP7 = USP7 (UniProt Q93009)
Sequence of USP7 (Q93009 whole entry, looked up): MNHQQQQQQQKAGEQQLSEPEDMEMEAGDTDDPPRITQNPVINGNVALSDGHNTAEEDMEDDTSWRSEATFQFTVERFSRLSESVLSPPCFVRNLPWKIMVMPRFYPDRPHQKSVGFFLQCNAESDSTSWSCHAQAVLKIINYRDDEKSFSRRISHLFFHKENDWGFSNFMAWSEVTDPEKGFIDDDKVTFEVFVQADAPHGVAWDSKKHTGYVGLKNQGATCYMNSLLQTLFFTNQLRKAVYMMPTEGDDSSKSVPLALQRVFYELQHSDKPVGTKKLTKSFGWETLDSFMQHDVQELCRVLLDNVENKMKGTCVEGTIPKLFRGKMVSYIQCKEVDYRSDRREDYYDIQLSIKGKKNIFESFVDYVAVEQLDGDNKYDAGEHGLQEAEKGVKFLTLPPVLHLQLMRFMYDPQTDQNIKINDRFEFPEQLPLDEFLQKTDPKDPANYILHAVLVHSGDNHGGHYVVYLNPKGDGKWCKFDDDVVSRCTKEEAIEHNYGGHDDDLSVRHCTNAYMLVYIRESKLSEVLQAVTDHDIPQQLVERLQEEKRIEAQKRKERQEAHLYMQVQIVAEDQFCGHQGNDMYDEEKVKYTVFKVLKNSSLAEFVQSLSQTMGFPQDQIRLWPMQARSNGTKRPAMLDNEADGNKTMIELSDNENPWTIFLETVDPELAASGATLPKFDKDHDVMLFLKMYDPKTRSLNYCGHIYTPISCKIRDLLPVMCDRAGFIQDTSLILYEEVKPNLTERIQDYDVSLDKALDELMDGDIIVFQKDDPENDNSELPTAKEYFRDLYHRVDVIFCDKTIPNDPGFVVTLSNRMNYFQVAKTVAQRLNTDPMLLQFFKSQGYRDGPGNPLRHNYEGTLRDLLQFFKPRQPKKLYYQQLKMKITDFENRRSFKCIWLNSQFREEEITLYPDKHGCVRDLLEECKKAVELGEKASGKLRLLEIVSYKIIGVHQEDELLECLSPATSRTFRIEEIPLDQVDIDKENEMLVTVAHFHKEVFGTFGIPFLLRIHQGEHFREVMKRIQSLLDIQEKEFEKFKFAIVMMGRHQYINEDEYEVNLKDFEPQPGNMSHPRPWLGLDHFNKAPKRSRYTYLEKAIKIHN
Summary of the method: as §1

USP8 = target: T5, USP8 (UniProt P40818)
T5 sequence (whole entry): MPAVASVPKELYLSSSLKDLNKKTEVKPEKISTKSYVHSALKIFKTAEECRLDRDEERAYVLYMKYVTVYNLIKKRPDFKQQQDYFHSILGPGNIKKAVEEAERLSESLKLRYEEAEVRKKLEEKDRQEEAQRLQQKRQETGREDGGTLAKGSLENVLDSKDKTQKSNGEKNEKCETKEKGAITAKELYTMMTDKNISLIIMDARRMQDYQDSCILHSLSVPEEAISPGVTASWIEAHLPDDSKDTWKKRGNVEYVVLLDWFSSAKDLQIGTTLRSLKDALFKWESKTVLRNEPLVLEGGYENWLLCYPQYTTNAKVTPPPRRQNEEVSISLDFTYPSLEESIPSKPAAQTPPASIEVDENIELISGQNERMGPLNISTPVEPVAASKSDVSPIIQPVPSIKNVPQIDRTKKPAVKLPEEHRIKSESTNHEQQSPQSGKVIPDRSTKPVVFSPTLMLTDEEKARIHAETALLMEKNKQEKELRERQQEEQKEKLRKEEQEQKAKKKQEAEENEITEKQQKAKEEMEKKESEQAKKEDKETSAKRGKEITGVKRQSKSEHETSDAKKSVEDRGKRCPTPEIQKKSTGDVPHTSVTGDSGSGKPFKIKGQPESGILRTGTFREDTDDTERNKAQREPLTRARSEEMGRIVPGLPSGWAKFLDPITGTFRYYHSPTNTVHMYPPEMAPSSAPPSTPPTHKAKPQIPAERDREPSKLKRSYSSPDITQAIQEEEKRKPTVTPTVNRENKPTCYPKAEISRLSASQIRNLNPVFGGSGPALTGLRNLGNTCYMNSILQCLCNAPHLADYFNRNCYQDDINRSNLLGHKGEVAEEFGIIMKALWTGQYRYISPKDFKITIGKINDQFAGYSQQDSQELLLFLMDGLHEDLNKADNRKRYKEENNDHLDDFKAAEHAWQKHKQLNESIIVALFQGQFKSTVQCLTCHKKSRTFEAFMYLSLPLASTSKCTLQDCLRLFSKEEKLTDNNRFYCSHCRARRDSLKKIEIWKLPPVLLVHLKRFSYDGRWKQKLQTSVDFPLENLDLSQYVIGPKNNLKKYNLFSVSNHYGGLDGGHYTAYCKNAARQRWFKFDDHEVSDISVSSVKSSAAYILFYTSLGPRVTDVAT
Summary of the method: as §1

USP9X = USP9X (UniProt Q93008)
Summary of the method: as §1

UniProt O00487 = target: UniProt O00487
Sequence of UniProt O00487 (O00487 whole entry): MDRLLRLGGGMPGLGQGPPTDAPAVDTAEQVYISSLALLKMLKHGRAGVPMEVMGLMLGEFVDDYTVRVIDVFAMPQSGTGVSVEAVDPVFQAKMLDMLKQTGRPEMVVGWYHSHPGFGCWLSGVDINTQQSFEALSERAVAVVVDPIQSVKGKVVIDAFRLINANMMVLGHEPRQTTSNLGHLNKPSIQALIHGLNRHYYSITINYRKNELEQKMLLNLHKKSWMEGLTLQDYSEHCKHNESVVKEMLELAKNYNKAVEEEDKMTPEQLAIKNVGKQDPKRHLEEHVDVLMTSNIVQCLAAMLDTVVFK
Summary of the method: as §1

Measured: log2 ratio of Biotin-Ahx-Ub-VS probe labelling

O=C(CCl)N1CCC(=C(F)CO)C1
inactive: USP42 0.374 | USP46 0.0599 | USP47 0.0525 | USP48 0.0406 | USP5 0.108 | USP54 0.0848 | USP7 0.0769 | USP8 0.0438 | USP9X 0.0939 | UniProt O00487 0.129
